These results are taken from PubChem BioAssay (NCATS).

Assay [1] addresses Nuclear receptor subfamily 1 group I member 3 (Homo sapiens) (UniProt Q14994). Kind of assay: Primary qHTS for antagonist of constitutive androstane receptor (CAR) against the NCATS DSHEA and TCM libraries (AID 1794836).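 Also: HepG2 cells stably expressing hCAR with CYP2B6 luciferase reporter stimulated by CITCO.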 Summed up: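 Antagonist mode: CAR reporter luminescence (ONE-Glo) in HepG2-CYP2B6-hCAR cells stimulated with 48 uM CITCO (final) over 24 h at 37 C, compounds titrated; viability read first by CellTiter-Fluor fluorescence.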

A short description of assay [2]: KB-8-5-11 P-gp reporter qHTS against the NCATS DSHEA and TCM libraries (AID 1919977). Also: 0% is about no effect. Summed up: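 KB-8-5-11, 500 cells/well, DMEM/10% FBS without colchicine; 4 h attach; cpd titrations, 72 h, 37C/5% CO2; CellTiter-Glo, 30 min RT, luminescence.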
(qHTS replaces the single test concentration by a dilution series.)

For another assay, the system named is CRL-7250. Kind of assay: qHTS assay to identify novel small-molecules to repurpose for Merkel cell carcinoma treatment (AID 1296009). Also: nearly all actives have a fitted effect of over 60% in size. The following applies: MCC and control cell lines, CellTiter-Glo viability, 72 h; series mostly up to 92 µM. Summed up: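 Cell viability measured by CellTiter-Glo following 72 hr compound treatment at 37 degree celsius, with NPC and MIPE libraries tested in 8- and 11-point concentration series.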

A short description of assay [3]: Cytotoxicity counterscreen for inhibitors of SARS-CoV-2 cell entry (AID 1645845; calls by dose curve; also: nearly all actives have a fitted effect of over 50% in size). Summed up:
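ATP-content luminescence (ATPLite 1step, 15 min RT) read after 48 h compound exposure of Expi293F cells stably expressing human ACE2; normalized to cells-only wells and media-only wells.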
(In general: The purpose of a counterscreen is to sort out artefacts and off-target activity.)

Assay [4] in a line: Primary qHTS to identify inhibitors of SARS-CoV-2 cell entry (AID 1645846; calls by dose curve; also: nearly all actives have a fitted effect of over 45% in size). The following applies: activity change, negative = inhibition: at 57.1 µM (top of the series) unless noted. In a few lines: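 Inhibition of spike-mediated entry was scored in human ACE2-transfected Expi293F cells. Particles were MLV-pseudotyped with Wuhan-Hu-1 S carrying a 19-aa C-terminal deletion; signal was luciferase after two days, scaled between spike PP and fusion-protein-free PP.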

The nature of assay [5]: P-glycoprotein substrates identified in KB-8-5-11 adenocarcinoma cell line, qHTS therapeutic library screen (AID 1346987). Also: potency is read from the fitted curve at half-maximal effect; nearly all actives have a fitted effect of over 65% in size. Summed up: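 In this qHTS, P-gp-rich KB-8-5-11 cells received library compounds across a concentration range. Viability was quantified by luminescence after 72 h at 37 degree C.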
The test system of assay [6] is Zika virus NS2B-NS3 protease (linked construct). Kind of assay: Primary screen NINDS Rhodamine qHTS for Zika virus inhibitors (AID 1347160). Also: % is scaled to controls: 0 for no effect and ±100 for the full control effect; nearly all actives have a fitted effect of over 55% in size. In a few lines: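 Single-chain NS2B-NS3 protease, 25 nM, pH 8.0; compounds preincubated 15 min. Activity: Rhodamine110 release from 1.5 microM substrate over 15 min, room temperature, data fitted to 4-parameter Hill.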
Assay [7] concerns the target Calcium and integrin-binding protein 1 (Homo sapiens) (UniProt Q99828). Kind of assay: Primary qHTS for Identification of Calcium Integrin Binding Protein 1 (CIB1) Competitor (AID 1508620).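 Also: GST tagged CIB1 binding a fluorescein labelled alphaIIb integrin peptide tracer; top concentration of the series differs between compounds; % is scaled to controls: 0 for no effect and ±100 for the full control effect.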 In a few lines:
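CIB1-GST (1 uM final) and compound incubated 15 min at room temperature before adding FITC-alphaIIb peptide tracer (100 nM final). Competition for binding read by fluorescence polarization (ex 480, em 540) after another 15 min at room temperature.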

Assay [8] addresses Glutathione peroxidase 1 (Homo sapiens) (UniProt P07203). Kind of assay: Primary qHTS Assay for Inhibitors of Recombinant Selenoprotein Glutathione Peroxidase 1 (GPX1) (AID 1845191). Also: % is scaled to controls: 0 for no effect and ±100 for the full control effect; nearly all actives have a fitted effect of over 65% in size. Summed up: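 NADPH consumption tracked by fluorescence at 340/450 nm between t=0 and t=15 min, room temperature. Final mix: 10 nM GPX1, 100 nM glutathione reductase, 1 mM GSH, 0.5 mM NADPH, 0.5 mM cumene hydroperoxide, 0.01% BSA; 30 min compound–enzyme preincubation.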

Assay [9] concerns the target Phospholipid hydroperoxide glutathione peroxidase GPX4 (Homo sapiens) (UniProt P36969). Kind of assay: Primary qHTS Assay for Inhibitors of Recombinant Selenoprotein Glutathione Peroxidase 4 (GPX4) (AID 1845192). Also: % is scaled to controls: 0 for no effect and ±100 for the full control effect; nearly all actives have a fitted effect of over 65% in size. Summed up: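 NADPH consumption followed by fluorescence at 340/450 nm, t=0 and after 15 min at room temperature. Reaction started with cumene hydroperoxide (0.5 mM final) after 30 min compound–GPX4 preincubation; final 200 nM GPX4, 100 nM GR, 1 mM GSH, 0.5 mM NADPH.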

The target in assay [10] is Luciferin 4-monooxygenase (Photinus pyralis) (UniProt P08659). Kind of assay: Primary firefly luciferase (FLuc) qHTS assay for identification of artifact compounds. (AID 1845220). Also: nearly all actives have a fitted effect of over 60% in size. The following applies: outcome: dose series up to 54.1 µM unless noted. In a few lines: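 Cell-free, 1536-well qHTS. Buffer pH 7.6 with 0.01% Tween-20 and 0.05% BSA; 10 uM D-luciferin, 10 uM ATP; 10 nM P. pyralis luciferase; luminescence after 5 min.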

Assay [11] can be described thus: Primary fluorescence-based thiol-reactive (MSTI) qHTS assay for identification of artifact compounds. (AID 1845221). Also: potency is read from the fitted curve at half-maximal effect; nearly all actives have a fitted effect of over 65% in size. In a few lines:
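In PBS pH 7.4 with 2% DMSO, each compound met 4 uM MSTI for one hour at ambient temperature, shielded from light, before fluorescence detection.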

Assay [12] deals with Nanoluciferase (engineered Oplophorus gracilirostris luciferase). Kind of assay: Primary Nanoluciferase (NLuc) qHTS assay for identification of artifact compounds. (AID 1845222).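 Also: 0% = DMSO and -100% = no enzyme.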 In a few lines:
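Compounds are pinned into diluted (1:55) conditioned medium of NLuc-expressing S16 cells and held 15 min at room temperature protected from light. Nano-Glo substrate follows, and luminescence is read 5 min later.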

The nature of assay [13]: Primary redox qHTS assay for identification of artifact compounds. (AID 1845223).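 Also: 0% = DMSO and 100% = reference compound.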 Summed up: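 Redox-cycling detection via DTT (250 uM final) oxidation coupled to Amplex Red (25 uM)/HRP (250 mU/mL) in HBSS. 15 min preincubation plus 30 min after DTT, room temperature. Ex/Em 525/598 nm; 4-parameter Hill fit against DMSO and 10 uM DA3003.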
The test system of a further assay is C33A. Kind of assay: Primary qHTS to identify gynecologic anti-cancer compounds using libraries of approved drugs and bioactive compounds (AID 1345084). Also: % is scaled to controls: 0 for no effect and ±100 for the full control effect; nearly all actives have a fitted effect of over 55% in size. The following applies: Gynecologic cancer cell panel viability, ATPlite luminescence, 48 h; series mostly up to 57.5 µM. In a few lines: (§1)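 Five-concentration response, 48 h; readout is ATP-driven luciferase luminescence.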

The test system of a further assay is CAOV3. The description is as above. The note with it: Gynecologic cancer cell panel viability, ATPlite luminescence, 48 h; series mostly up to 57.5 µM. In a few lines: as §1
For the next assay, the system named is CASKI. Described as above. The note with it: Gynecologic cancer cell panel viability, ATPlite luminescence, 48 h; series mostly up to 57.5 µM. In a few lines: as §1
For another assay, the system named is Es-2. Described as above. The following applies: Gynecologic cancer cell panel viability, ATPlite luminescence, 48 h; series mostly up to 57.5 µM. Summed up:
as §1
A general note: Cellular ATP, detected with luciferase, serves as a proxy for viable cell number.

In the next assay the test system is HeLa. Described as above. The following applies: Gynecologic cancer cell panel viability, ATPlite luminescence, 48 h; series mostly up to 57.5 µM. In a few lines: as §1
The subject of another assay is JEG-3. The description is as above. The following applies: Gynecologic cancer cell panel viability, ATPlite luminescence, 48 h; series mostly up to 57.5 µM. Summed up:
as §1

A further assay deals with OV90. Described as above. The note with it: Gynecologic cancer cell panel viability, ATPlite luminescence, 48 h; series mostly up to 57.5 µM. In a few lines: as §1
A further assay relates to Tov-21-G. The description is as above. The following applies: Gynecologic cancer cell panel viability, ATPlite luminescence, 48 h; series mostly up to 57.5 µM. In a few lines: as §1
In a further assay the test system is Tov112D. Described as above. The note with it: Gynecologic cancer cell panel viability, ATPlite luminescence, 48 h; series mostly up to 57.5 µM. In a few lines: as §1
Assay [14] concerns the target Luciferin 4-monooxygenase (Photinus pyralis) (UniProt P08659). Kind of assay: Biochemical firefly luciferase enzyme assay for NPC (AID 624030).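 Also: purified P. pyralis luciferase at 10 nM with luciferin and ATP substrate; 0% = DMSO and -100% = full luciferase inhibition by PTC124 control; nearly all actives have a fitted effect of over 70% in size.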 Summed up:
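Direct inhibition of firefly luciferase enzyme (10 nM final, 50 mM Tris Acetate) assessed by luminescence within 5 minutes. Percent activity scaled between DMSO and PTC124 positive control, with concentration-effect curves classified by fit quality and response.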

The nature of assay [15]: qHTS Assay for Identifying Gametocytocidal Compounds (AID 743244).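 Also: % is scaled to controls: 0 for no effect and ±100 for the full control effect; actives lower the fluorescent signal which means gametocytes are killed.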 The note with it: P. falciparum 3D7 stage III-V gametocytes, alamarBlue, 72 h; max response: stronger effect = lower value. In a few lines: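 A resazurin-based viability read-out was applied to mature P. falciparum gametocytes: 72 h compound treatment, then 24 h dye incubation, with falling fluorescence signalling gametocytocidal effect.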

A further assay has as its system astro. Kind of assay: Drug repurposing screens with cells derived from glioblastoma tumor samples (AID 1345199). Also: % is scaled to controls: 0 for no effect and ±100 for the full control effect; nearly all actives have a fitted effect of over 40% in size. The following applies: viability, ATP luminescence, 48 h; series mostly up to 45.9 µM. In a few lines: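 Primary testing used CD133+ neurospheres from four GBM patients, seven concentrations, 48 h exposure and ATP-based viability; confirmation added three slower-growing patient lines.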

The nature of assay [16]: P-glycoprotein substrates identified in KB-3-1 adenocarcinoma cell line, qHTS therapeutic library screen (AID 1346986). Also: nearly all actives have a fitted effect of over 60% in size.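 Also: potency is read from the fitted curve at half-maximal effect; potency is for cytotoxicity meaning loss of cell viability.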 Summed up:
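Dose-response cytotoxicity, KB-3-1 vs P-gp-high KB-8-5-11, no colchicine in assay medium. Read: CellTiter-Glo at 72 h.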

Assay [17] in a line: Primary qHTS for inhibitors of nuclear receptor binding SET domain protein 2 (NSD2) in an isogenic RCH-ACV NSD2 p.E1099K mutant (9B) (AID 1645876). Also: potency is read from the fitted curve at half-maximal effect; nearly all actives have a fitted effect of over 70% in size.
Assay [18] is described as follows: Primary qHTS for inhibitors of nuclear receptor binding SET domain protein 2 (NSD2) in an RCH-ACV wild type WT cells (2C) (AID 1645877). Also: nearly all actives have a fitted effect of over 70% in size. Also: potency is read from the fitted curve at half-maximal effect.

Results filed as inconclusive are left out. Active and inactive are the calls of the source. Unless noted, calls follow the shape of the dose curve; as a rule, active = well fitted curve in the direction sought with a large enough effect; inconclusive = small, poorly fitted or top-dose-only effect, or another doubt; inactive = no such curve, though single readings can be large; an effect the other way counts as inactive or inconclusive.

Sequence of Nuclear receptor subfamily 1 group I member 3 (Homo sapiens) (Q14994 whole entry, looked up): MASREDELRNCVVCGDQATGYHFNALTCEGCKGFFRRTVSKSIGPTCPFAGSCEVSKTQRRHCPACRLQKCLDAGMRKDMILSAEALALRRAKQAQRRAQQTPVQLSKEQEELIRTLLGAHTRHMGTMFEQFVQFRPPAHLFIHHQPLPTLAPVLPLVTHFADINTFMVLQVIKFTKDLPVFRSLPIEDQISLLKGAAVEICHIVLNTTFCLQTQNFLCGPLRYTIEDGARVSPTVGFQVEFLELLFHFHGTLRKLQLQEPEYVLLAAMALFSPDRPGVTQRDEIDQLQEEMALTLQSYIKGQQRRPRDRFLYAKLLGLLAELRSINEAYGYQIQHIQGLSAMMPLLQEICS
Sequence of Luciferin 4-monooxygenase (Photinus pyralis) (P08659 whole entry, looked up): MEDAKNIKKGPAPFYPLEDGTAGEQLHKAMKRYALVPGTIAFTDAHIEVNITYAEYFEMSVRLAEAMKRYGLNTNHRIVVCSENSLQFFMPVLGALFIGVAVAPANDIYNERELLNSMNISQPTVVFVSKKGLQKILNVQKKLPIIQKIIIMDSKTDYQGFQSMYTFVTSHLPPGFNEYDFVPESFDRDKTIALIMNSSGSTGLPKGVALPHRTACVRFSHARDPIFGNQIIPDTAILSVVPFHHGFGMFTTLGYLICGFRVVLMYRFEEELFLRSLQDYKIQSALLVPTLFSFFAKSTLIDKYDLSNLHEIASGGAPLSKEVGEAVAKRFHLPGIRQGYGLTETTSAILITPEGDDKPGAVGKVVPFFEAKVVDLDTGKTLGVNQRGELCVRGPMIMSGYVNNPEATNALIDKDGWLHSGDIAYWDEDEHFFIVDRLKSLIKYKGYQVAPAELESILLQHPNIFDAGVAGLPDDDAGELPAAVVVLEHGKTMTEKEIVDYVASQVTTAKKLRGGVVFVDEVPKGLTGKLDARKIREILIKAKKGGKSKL
Sequence of Phospholipid hydroperoxide glutathione peroxidase GPX4 (Homo sapiens) (P36969 whole entry, looked up): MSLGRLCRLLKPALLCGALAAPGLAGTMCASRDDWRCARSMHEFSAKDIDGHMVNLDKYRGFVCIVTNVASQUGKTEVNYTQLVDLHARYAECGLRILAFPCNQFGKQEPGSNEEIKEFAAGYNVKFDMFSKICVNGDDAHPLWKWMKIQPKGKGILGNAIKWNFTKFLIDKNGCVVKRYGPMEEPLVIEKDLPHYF
Sequence of Calcium and integrin-binding protein 1 (Homo sapiens) (Q99828 whole entry, looked up): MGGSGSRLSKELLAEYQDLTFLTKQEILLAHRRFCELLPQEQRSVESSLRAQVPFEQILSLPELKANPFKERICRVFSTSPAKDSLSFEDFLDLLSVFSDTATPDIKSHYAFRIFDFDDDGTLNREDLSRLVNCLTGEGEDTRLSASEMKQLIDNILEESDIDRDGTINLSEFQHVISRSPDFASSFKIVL
Sequence of Glutathione peroxidase 1 (Homo sapiens) (P07203 whole entry, looked up): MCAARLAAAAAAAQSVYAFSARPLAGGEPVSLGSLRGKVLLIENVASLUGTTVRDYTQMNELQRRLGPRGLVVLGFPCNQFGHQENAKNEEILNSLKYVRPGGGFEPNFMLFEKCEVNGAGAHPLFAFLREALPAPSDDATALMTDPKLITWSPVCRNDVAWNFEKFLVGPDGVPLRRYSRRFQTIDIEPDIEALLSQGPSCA

In the case of `CC(=O)C1=C(O)C=C2Oc3c(C(C)=O)c(O)c(C)c(O)c3[C@]2(C)C1=O`, the Potency entry (in [1]; in the assay on CRL-7250) was “inactive” in each case. For the same compound, in [2], the compound was classed as inactive.
On to `O=C1C(c2c(O)[nH]c3ccccc23)=Nc2ccccc21`, for which the Potency entry (in assay [3]; in assay [4]; with CRL-7250) was “inactive” throughout.
`Cc1nn(C)c2c1C(c1ccc(C(F)(F)F)cc1)C(C#N)=C(N)O2` (configuration not stated): the Potency result (in [3]; in assay [4]; with CRL-7250) was “inactive” throughout.
For `C=C1C(=O)OC(CCCCCCCC)C1C(=O)O` (configuration not stated), the Potency result (in [3]; with CRL-7250) was “inactive” each time.
In the case of `C=CC(C)(C)C12C=C(O)C(=O)N3/C(=C\c4cnc[nH]4)C(=O)NC31N(OC)c1ccccc12` (configuration not stated), the Potency is 7960 nM (active) in [5] and 4120 nM (active) in [11]. Besides, the Potency result in assay [6], in assay [7], in [8], in [9], in [12] and in assay [13] was “inactive” in each case. In addition, the Potency entry in the assay with C33A, with CAOV3, in the assay on CASKI, in the assay with Es-2, in the assay on HeLa and with JEG-3 was “inactive” each time. The Potency result in the assay with OV90, in the assay with Tov-21-G and in the assay with Tov112D was “inactive” throughout. The outcome in [10] was “inactive [at 25.7 µM]”.
With `CCN(c1cc(C#CCN2CCOCC2)cc(C(=O)NCc2c(C)cc(C)[nH]c2=O)c1C)C1CCC(N(C)CCOC)CC1` (configuration not stated), the Potency entry (in assay [3]; in assay [4]; in the assay with CRL-7250) was “inactive” throughout.
Take `OC[C@H]1O[C@@H](Oc2cc(O)cc(/C=C/c3ccc(O)cc3)c2)[C@H](O)[C@@H](O)[C@@H]1O`: the Potency result (in assay [3]; in [4]; in the assay on CRL-7250) was “inactive” each time.
Consider `Cc1c(F)cc(C(=O)NC2CC2)cc1-c1ccc(C(=O)NCC(C)(C)C)cn1`, for which the Potency result (in assay [3]; in the assay with CRL-7250) was “inactive” each time. Moreover, the activity change, negative = inhibition in [4] was -35.5%.
Turning to `CC[C@@H](O)C(C[C@@H](C)N(C)C)(c1ccccc1)c1ccccc1`, the Potency entry (in [14]; in the assay on astro) was “inactive” throughout. Further, in assay [15], the max response was 5.08% (inactive).
Regarding `CC(C)(O)/C=C/C(=O)[C@](C)(O)[C@H]1[C@H](O)C[C@@]2(C)[C@@H]3CC=C4[C@@H](C=C(O)C(=O)C4(C)C)[C@]3(C)C(=O)C[C@]12C`, the Potency is 94.4 nM (active) in assay [16], 237 nM (active) in assay [5], 42.2 nM (active) in assay [17] and 37.6 nM (active) in [18].
As for `Nc1ccn(CC(CO)OCP(=O)(O)O)c(=O)n1` (configuration not stated), the Potency result in [16] and in assay [18] was “inactive” throughout.
